Screens from PubChem BioAssay.
In the library only some 2.7% were active in any assay of this set; here they are far more common.
IP6K1 inh: inhibitors of human IP6K1; Q92551; IP6K1 kinase, ADP-Glo luminescence, 2 h; stronger effect = lower value; activity change, % (series mostly up to about 58 µM); hit rate 0.81% among 140,000; AID 1645851; in the data active means activity change below about -25%; further: on the % scale 0 is the no-effect control and ±100 the full control effect
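ADP-Glo luminescence measures ADP made by human IP6K1 during a 2 h RT reaction with ATP/IP6 (mix at 1.3 mM/130 uM); top library doses 57.5 and 19.1 uM final.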
KDM5B inhibitor: blocks human KDM5B histone demethylase activity. Q9UGL1. Potency, µM (titrated, usually from 57.7 µM), most hits filed as inhibitors. KDM5B demethylase, FDH-coupled NADH fluorescence (FDH is formaldehyde dehydrogenase). hit rate 2.6% among 220,000; further: potency means the concentration at half of the fitted maximal effect; 0% is about no effect; nearly all actives have a fitted effect of over 70% in size
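KDM5BΔAP (200 nM final) in 50 mM HEPES pH 7.5, 0.01% Tween-20 was preincubated 10 min at RT with compound over a concentration range. Substrate mix (H3K4me3 12.5 µM, α-KG 25 µM, Fe²⁺, ascorbate, NAD⁺, FDH) was added, and NADH fluorescence change over 30 min gave dose-response curves.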
IP6K1 inh cnf: human IP6K1 inhibition, confirmatory. shares compounds with IP6K1 inh. recombinant IP6K1 kinase, ADP-Glo luminescence, 2 h. Potency, µM (series often up to 49 µM), without a hit: at the top dose activity change, negative = inhibition, hits mostly inhibitors. hit rate 13% among 1,200; further: potency means the concentration at half of the fitted maximal effect; on the % scale 0 is the no-effect control and ±100 the full control effect; nearly all actives have a fitted effect of over 65% in size
The depositor's hits bear a star; i = inactive; ? = inconclusive; nt = no result shown; [ ] = dose if it differs, or a comment. Unless noted, the call rests on the fitted dose curve; in most records, active means well fitted inhibition curve with a large enough effect; inconclusive means small, poorly fitted or top-dose-only effect; inactive means no such curve, though single readings can be large or run the other way.

SMILES	IP6K1 inh	KDM5B inhibitor	IP6K1 inh cnf
Cc1ccc(-c2nnc3sc(-c4cccc(F)c4)nn3c2=O)cc1	nt	i	nt
Cc1cccc(-n2nc(C)c(CCC(=O)N(C)C(C)C)c2Oc2ccccc2C)c1	2	i	nt
COc1ccc(S(=O)(=O)NC[C@@H]2C=C(C)[C@H](CC(=O)N3CCN(c4ccccn4)CC3)C[C@H]2C(C)C)cc1	-4	28µM*	nt
O=C(/C=C/c1ccccc1)c1ccccc1-n1cccn1	nt	i	nt
O=C(CCc1ncc(-c2ccccc2Cl)o1)NC1=NCCS1	nt	i	nt
Cc1cccc(Oc2nc3c(c(=O)n(C)c(=O)n3C)n2C)c1	-27*	i[11.5 µM]	-18%
CN(C)C(=O)c1cc(-c2ccccc2S(C)(=O)=O)c2cccn2n1	-4	i	nt
COc1ccc(CN2CC[C@H](c3nc4c(C(N)=O)cccc4[nH]3)C2)cc1	10	?	nt
O=C(c1nc(-c2cc(Cl)cc(Cl)c2)c2ccccn12)N1CCN(c2ncccn2)CC1	7	i	nt
O=C1CCC(C(=O)Nc2ccc(Cl)c(Cl)c2)N1 (stereo not given)	nt	i	nt
CCCCNC(=O)c1cc2n(n1)CC(c1ccc3c(c1)OCO3)OC2 (stereo not given)	25	i	nt
O=C(NCC(F)(F)F)c1cc(C2CC2)nc2c1c(C1CCCN1)nn2-c1ccccc1 (stereo not given)	19	?	nt
COCCn1cnc2ccc(-c3cccc(O)c3)nc2c1=O	-1	i	nt
COc1cccc(C(=O)NCCNC(=O)c2cccc(-c3cc(F)ccc3OC)c2)c1	-3	nt	nt
CS(=O)(=O)c1ccc2nc(NC(=O)/C=C/c3cccs3)sc2c1	nt	i	nt
Cc1cccc(NC(=O)CSc2ncnc3ccccc23)c1C	nt	i	nt
CC(C)C(=O)N1CC(=O)N(C2CCCCC2)CC(OCc2ccccc2)C1 (stereo not given)	7	i	nt
Cc1ccc(C2Cn3nnc(C(=O)N4CCN(C(=O)c5cccc(N(C)C)c5)CC4)c3CO2)cc1 (stereo not given)	-17	i	nt
O=S(=O)(NCc1ccc(F)cc1)c1ccc(N2CCCCS2(=O)=O)cc1	-32*	i	16%
CC(C)c1ccc(OCc2cc(=O)n3c(-c4ccccc4)csc3n2)cc1	-31*	?	-7%
CCOc1ccc(NCc2cccn2-c2nnc(N3CCC(C(=O)NC(C)CC)CC3)s2)cc1 (stereo not given)	nt	i	nt
CC(C)Oc1ccc2c(NC(=O)CN3CCCC3=O)nn(Cc3ccccc3)c2c1	-33*	i	-4%
c1ccc(C2=Nn3c(nnc3-c3ccncc3)SC2)cc1	nt	nt	18%
O=C(O)Cc1c[nH]c2ccccc12	nt	i	nt
Cc1ccc(S(=O)(=O)c2[nH]c(-c3ccccc3)nc2SCC(=O)O)cc1	-26*	i	-5%
SMILES	IP6K1 inh	KDM5B inhibitor	IP6K1 inh cnf
CC(C)CC(NC(=O)C1=NNC(=O)CC1)c1nnc2n1CCNCC2 (stereo not given)	-40*	i	-9%
O=C(NC1CCN(c2cc(-c3cccs3)[nH]n2)C1)c1cccs1 (stereo not given)	8	?	nt
O=C(NCc1ccc2c(c1)OCO2)C1CCN(c2nccc(Nc3ccccc3Cl)n2)CC1	21	nt	nt
O=C(Cn1c(=O)n(-c2ccccc2F)c(=O)c2sccc21)NC1CCc2ccccc21 (stereo not given)	nt	i	nt
O=C(/C=C/c1ccco1)NCCc1c[nH]c2ccccc12	nt	i	nt
O=C(NCC1(COc2cnccn2)C[C@@H](O)[C@@H](O)C1)c1nc2ccccc2[nH]1 (stereo not given in full)	8	28µM*	nt
COc1cccc(-c2cc(C3CCN(C(=O)Nc4ccc(F)cc4F)CC3)[nH]n2)c1	-1	i	nt
O=C(NCc1ccc(F)cc1)c1nc(-c2cccnc2)c2ccccn12	-6	112µM*	nt
O=C(OCc1cccc(C(F)(F)F)c1)c1ccc(-c2nnn(Cc3ccc(F)cc3)n2)cc1	-3	i	nt
O=c1c(S(=O)(=O)c2ccc(Cl)cc2)cn(Cc2ccc(F)cc2)c2ccc(F)cc12	-38*	i	?
CC(=O)NCc1ccc(-c2csc(-c3ccc(C)cc3)n2)o1	nt	i	nt
c1cncc(CN2CCc3c(sc4ncnc(N5CCOCC5)c34)C2)c1	-4	?	nt
O=c1cc(C2=CCOCC2)oc2c(-c3cccc4[nH]ccc34)nccc12	-25*	?	?
CN(Cc1ccco1)C(=O)c1nn(Cc2ccccc2)c(=O)c2ccccc12	nt	i	nt
CSc1ccc(/C=C/C(=O)c2ccc3c(c2)NC(=O)CO3)cc1	nt	i	nt
Cc1ccc(OCC(=O)Nc2ccc3nc(SCCOc4ccccc4)sc3c2)cc1	-27*	i	0%
Cc1ccc(C)c(N2CCN(c3ncnc4c3nc3n4CCCC3)CC2)c1	-30*	i	-3%
COc1cccc(-c2cc3c(=O)n(CCNC(=O)c4ccccc4OC)ccn3n2)c1	-6	?	nt
Cc1ccc(-c2cc(C(=O)NCC(F)F)c3cnn(C)c3n2)c(C)c1	-5	nt	nt
Cn1cc(-c2ccc3c(n2)CN(Cc2ccc(F)cc2)C(=O)CO3)cn1	0	i	nt
Cn1c(CCC(=O)N2CCCOCC2)nc2cc(S(=O)(=O)N3CCCC3)ccc21	-31*	i	-9%
CCCSCCCNC(=O)C1CCN(c2nc3ccccc3nc2C(F)(F)F)CC1	-29*	i	-9%
COC(=O)c1c(SC)nc2ccccc2c1OCc1ccccc1Cl	-26*	i	-7%
Cc1cccc(Nc2sc(C(=O)c3ccc(Cl)cc3)c(N)c2C(N)=O)c1	-39*	?	-10%
Cc1noc(-c2ccco2)c1C(=O)NCCC(c1ccccc1)c1ccccc1	18	?	nt
SMILES	IP6K1 inh	KDM5B inhibitor	IP6K1 inh cnf
CC(Oc1cccc(Cl)c1)C(=O)NCc1nnc2ccc(-c3ccccc3)nn12 (stereo not given)	8	?	nt
CN1CCN(c2nc3ccccc3nc2C(=O)Nc2ccc(F)c(Cl)c2)CC1	nt	i	nt
COc1cc(OC)cc(C(=O)N(C)Cc2cc(Br)ccc2OC)c1	nt	i	nt
Cc1ccc(C)c(-c2nn(CC(=O)NC3CC3)c(=O)c3ccccc23)c1	nt	i	nt
O=C1CO[C@H]2CCN(Cc3ccccn3)CC[C@@H]2N1c1ccccc1	-7	?	nt
Cc1cccc(C(=O)N2CCC(Oc3ccccc3F)(C(=O)O)CC2)c1	11	i	nt
CN(c1cc(=O)c2ccnc(-c3cccc(C(F)(F)F)c3)c2o1)C1CCOCC1	-34*	28µM*	?
Cn1ccc2c(C(=O)NCCC(N)=O)nc(-c3ccccc3C(F)(F)F)cc21	-12	i	nt
CCCn1cc(C2CCN(S(=O)(=O)c3c(C)cc(C)cc3C)CC2)c2ccccc21	27	?	nt
OC1(CN2CCCCC2)CCN(Cc2cnn(-c3ccccc3Cl)c2)C1 (stereo not given)	-36*	?	8%
COc1ccccc1Nc1ccnc(N2CCC(NC(=O)Cc3ccc(F)cc3)CC2)n1	5	nt	nt
NC(=O)Cc1c[nH]c2ncc(-c3cccc(F)c3)cc12	-35*	32µM*	?
O=C(Cc1c[nH]c2ncc(-c3ccncc3)cc12)NCc1cccnc1	-17	i	nt
C=Cc1cc(O)cc2nc(-c3ccc(O)c(F)c3)oc12	-28*	nt	?
COc1ncccc1-c1cnc2[nH]cc(CC(=O)NC3CC3)c2c1	-16	?	nt
O=C(CCc1ccccc1)N1CCC2(CC1)CC(N(Cc1ccccc1)C1CC1)CCO2 (stereo not given)	-27*	i	-14%
Cc1nnc(-c2cc(N3CCN(c4ccccn4)CC3)ccn2)n1-c1ccccc1	-8	i	nt
